High-throughput results deposited in PubChem BioAssay by several laboratories.
Rows were chosen to be rich in hits. Some 2.2% of all compounds tested hit in one or more screens of this group.
BaF3 parental = parental Ba/F3 viability inhibition as JAK2V617F counter-screen; CellTiter-Glo ATP luminescence; inhibition, % at 5.6 µM; 220,000 tested, 1.1% active; AID 1486;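 active = inhibition above a per-campaign cutoff, the mean inhibition of all tested compounds plus 3 SD, cut at about 27% in these data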;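 note: 0% = DMSO wells and 100% = JAK Inhibitor I control wells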
Ba/F3 V617F tox = lowers viability of Ba/F3 cells expressing EpoR and JAK2V617F; inhibition, % at 5.6 µM; AID 1446; 220,000 tested, 1.1% active; ATP luminescence;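 active = inhibition above the campaign mean plus 3 SD over all tested compounds, cut at about 24% in these data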;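 note: cytokine-independent growth of Ba/F3 cells driven by EpoR plus mutant JAK2; 0% = DMSO-treated cells and 100% = JAK inhibitor I control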
aSyn 5UTR inh = 5' untranslated region of α-synuclein, MLPCN primary screen | alpha-synuclein 5'UTR reporter, inhibitor activity | 300,000 tested, 0.82% active | AID 1813 | inhibition, % (tested at 7.5 µM); in the data active = inhibition above about 60%; inconclusive = no clear call, values can overlap the other calls;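 note: H4 neuroglioblastoma cells stably carrying SNCA 5'UTR luciferase fusion; 0% = DMSO wells and 100% = positive control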
APP transl inh = APP translation inhibition; SH-SY5Y APP 5'UTR-luciferase reporter, luminescence; inhibition, % at 2 µM; 190,000 tested, 0.82% active; AID 1285;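 active = inhibition above a set limit, derived from the sample mean plus 3 SD, cut at about 45% in these data; inconclusive = one replicate passes the limit while the other fails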
KLF5 inh = suppresses KLF5 promoter-driven expression. DLD-1 KLF5 promoter-luciferase reporter, luminescence. inhibition, % at 5 µM. 290,000 tested, 0.23% active. AID 1700;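 active = inhibition above a per-plate limit of that plate's mean compound inhibition plus 3 SD, cut at about 60% in these data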;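 note: 0% = DMSO wells and 100% = LY294002 at 200 µM; higher means less KLF5 promoter-driven luciferase light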
IEC-6 tox = counter-screen for KLF5 inhibitors: cytotoxicity in IEC-6 cells; IEC-6 cytotoxicity, luminescence viability; inhibition, % at 5 µM; 290,000 tested, 0.78% active; AID 1825; in the data active = inhibition above about 22%;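 note: 0% = plate median of test compound wells and 100% = cytotoxic reference compound wells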
The depositor's hits bear a star; u = inconclusive; x = no result given.

SMILES	BaF3 parental	Ba/F3 V617F tox	aSyn 5UTR inh	APP transl inh	KLF5 inh	IEC-6 tox
Cc1ccc(C(=O)c2cc([N+](=O)[O-])ccc2N2CCCCC2)c(C)c1	87*	88*	69*	96*	37	89*
O=C(Nc1nnc(-c2ccc3c(c2)CCCC3)o1)c1c(F)cccc1F	61*	-3	-5	-7	-8	1
O=C(COc1ccccc1Cl)N1CCN(c2ccc(F)cc2)CC1	93*	0	12	-12	-11	-1
CC1(C)CC(N2CCCC2)=CC(=[N+]2CCCC2)C1	69*	79*	-24	22	-8	16
Cn1c(=N)n(CC(=O)c2ccccc2)c2ccccc21	0	2	90*	x	-41	10
Cc1ccc2[nH]c(C)c(/C=C/c3cc[n+](C)cc3)c2c1	x	x	54	x	-10	-1
CCn1c(C)nc2cc(C(=O)N/N=C(\C)c3ccc(OC)cc3O)ccc21	9	4	84*	42	-44	6
O=C(NCCCN1CCCCC1)C1CCC(CNS(=O)(=O)c2cccc3nsnc23)CC1 (centres undefined)	x	x	2	x	-4	5
Cc1ccc(-c2cc(N)nc(-c3ccccc3)c2)cc1	x	x	-87	x	-62	-1
CCOC(=O)c1ccc2nc(Nc3nc4ccc(F)cc4s3)sc2c1	5	-2	13	7	49	-7
Cc1oc(-c2ccccc2F)nc1CS(=O)CC(=O)NC1CCCC1 (centres undefined)	x	x	14	x	-21	-2
CCN1CCN(Cc2ccc(NC(=O)c3cc(NC(=O)C(=O)c4c[nH]c5ccccc45)cc(OC)c3)cc2C(F)(F)F)CC1	x	x	117*	x	x	x
Cc1ccc2[nH]c3c(c2c1)CN(C(=O)CN1c2ccc(F)cc2CCC1C)CC3 (centres undefined)	95*	1	22	0	-12	2
CC1=CC(C)C(C[N+]2(C)CCCCC2)C(C)C1 (centres undefined)	61*	39*	27	18	-8	-5
C[N+]1(CC(=O)OCCCC2CCCCC2)CCCC1	3	0	-17	7	-29	2
CCOC(=O)C1CCN(C(=O)c2sccc2Cl)CC1	2	-6	x	x	-18	-6
CN1/C(=C\C=O)C(C)(C)c2ccccc21	49*	39*	19	10	-10	4
CN1C=CC(=C2C(=O)c3ccccc3C2=O)C=C1	2	4	14	-102	-122	9
Cn1c(Cl)c(/C=N/OC(=O)c2ccccc2Cl)c2ccccc21	7	-1	-21	4	1	0
Cc1ccc(C(=O)OCC(=O)N(CCc2ccccc2)Cc2ccccc2)cc1S(=O)(=O)N1CCOCC1	x	x	9	x	x	x
CCC(C)(C)c1ccc(OCCCC[n+]2ccc(C)cc2)c(C(C)(C)CC)c1	103*	102*	25	-21	35	21
CCOc1ccc(C(=O)Oc2ccc(NC(C)=O)cc2)cc1	-1	-6	80*	-5	-3	-2
CCN(CC)S(=O)(=O)c1cccc(C(=O)N/N=C/c2cccc(O)c2O)c1	4	-2	66*	50*	-22	-13
Cn1cc(C(=O)N/N=C/c2c(O)ccc3ccccc23)ccc1=O	7	1	96*	50*	32	-6
CCOc1ccc(S(=O)(=O)NCc2ccncc2)cc1	61*	65*	16	13	-28	20
SMILES	BaF3 parental	Ba/F3 V617F tox	aSyn 5UTR inh	APP transl inh	KLF5 inh	IEC-6 tox
COc1ccc(C2CC(C(F)(F)F)n3nc(C(=O)NCc4c(C)nn(C)c4C)c(Cl)c3N2)cc1 (centres undefined)	44*	36*	-13	-11	-19	5
Cc1cc(SCC(=O)N/N=C/c2ccc(C(=O)O)cc2)nc2ccccc12	x	x	-22	x	-39	1
CC(Cc1ccccc1)Nc1ncnc2c1ncn2C1OC(CO)C(O)C1O (centres undefined)	x	x	-23	x	x	x
CCCC(=O)Nc1ccc(C(=O)NNC(=O)COc2ccc(Br)c(C)c2)cc1	0	2	9	50*	-21	6
Cc1ccc(NC2=C(Cl)C(=O)OC2OC(C)C)c(C)c1 (centres undefined)	9	0	69*	-1	-22	2
CCn1c(=NC(=O)c2ccc(S(=O)(=O)N3CCOCC3)cc2)sc2cccc(OC)c21	42*	35*	10	-7	-11	1
Cc1cccc(OCC(=O)Nc2cc(NC(=O)COc3cccc(C)c3C)cc(C(=O)O)c2)c1C	x	x	-10	x	-21	4
Cc1cc(S(=O)(=O)N2CCCCC2CCNC(=O)C(=O)NCC2CCCO2)ccc1F (centres undefined)	x	x	8	x	x	x
C=CCOC(=O)c1[nH]c2c(c1C)C(=O)CC(c1cc(OC)c(OC)c(OC)c1)C2 (centres undefined)	44*	41*	-13	-12	9	5
Cc1ccc(CS(=O)(=O)CC(C)(O)c2ccccc2)cc1 (centres undefined)	x	x	12	x	-3	7
CCCCC1CCC(c2nc(-c3ccccn3)no2)CC1 (centres undefined)	3	-3	97*	-92	-16	-4
C[n+]1ccccc1N1CCN(c2ccccc2Cl)CC1	62*	56*	-12	14	-10	-5
CCN1CCN(C(=O)CCc2ccc(S(=O)(=O)NCCc3ccccc3)cc2)CC1	0	-2	26	56*	-27	-1
Oc1ccc(N=Nc2ccc(Br)cc2)c(O)c1	0	-4	-226	x	-63	29*
O=C1CC(=O)N(CCc2ccccc2)C(=O)N1CCc1ccccc1	5	1	14	9	-49	-1
Cc1nc(Nc2cnc(/C=C/c3cc(C(=O)Nc4cccc(C(F)(F)F)c4)ccc3C)cn2)cc(N2CCNCC2)n1	x	x	81*	x	-5	0
COc1ccc(N2CCc3c(C)nc4c(OC)cccc4c32)cc1	78*	87*	89*	86*	57	70*
COc1ccccc1OCC(=O)/C=C1/N(C)c2ccccc2C1(C)C	7	6	24	-7	-38	-4
CCc1ccc(C(O)(CC(C)C)C(CN2CCOCC2)c2ccccc2)cc1 (centres undefined)	x	x	u	x	1	-5
O=C(Nc1cnc2ccccc2c1)c1cccnc1	1	3	-101	-106	-174	-4
COc1ccc(-n2c(-c3ccc(Br)cc3)c[n+]3c2CCC3)cc1	66*	81*	-2	7	-1	-1
CCOC(=O)Cn1nnnc1CN(Cc1cccs1)Cc1cc2cc(C)ccc2[nH]c1=O	2	-1	23	62*	7	-7
N#Cc1c(-c2ccccc2)c(-c2ccccc2)nn(CC(=O)NNC(=O)Nc2ccccc2)c1=O	43*	20	-92	3	24	16
Cc1cc(C)c2c(CCl)cc(=O)oc2c1	-8	-4	91*	94*	-8	-7
Cc1cc(C)c(OCC(=O)OCC(=O)N2CCCc3ccccc32)c(C)c1	x	x	8	x	x	x
SMILES	BaF3 parental	Ba/F3 V617F tox	aSyn 5UTR inh	APP transl inh	KLF5 inh	IEC-6 tox
CCOC(=O)C1CCN(C(=O)c2c(C)oc3c2C(=O)c2ccccc2C3=O)CC1	6	-2	72*	31	5	-2
Cc1ccccc1C(=O)Nc1nnc(CC(=O)N/N=C/c2ccncc2)s1	-4	-1	10	x	-34	-2
CN1/C(=C\C(=O)COc2ccc3c(c2)OCO3)C(C)(C)c2ccccc21	62*	64*	2	3	-9	0
CSCCC(NS(=O)(=O)c1cccs1)C(=O)NCc1cccs1 (centres undefined)	5	-2	3	47*	6	-2
Clc1ccc(-n2ncc3c(N4CCCC4)ncnc32)cc1	4	-2	92*	-161	-48	3
Cc1ccc(S(=O)(=O)N(Cc2ccccc2F)C(=O)N2CCN(C)CC2)cc1	x	x	12	x	x	x
Cc1ccccc1OCc1occc1C(=O)Nc1cccc(-n2cnnn2)c1	x	x	-91	x	-12	11
